# Screens from PubChem BioAssay.
# LDHA block = LDHA (human) enzyme inhibition. 480,000 compounds, 0.15% hits. purified LDHA, NADH/diaphorase-resazurin fluorescence; hits give low values. activity change, % (values are at about 110 or 230 µM). P00338; in the data active means activity change below about -30%; inconclusive means mostly about -25% to -30%
#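 Resorufin fluorescence (ex540/em590), read at 0 and 20 min after diaphorase/resazurin addition, reports the NADH left after a 5 min room-temperature reaction of 2 nM human LDH5 with 0.06 mM NADH and 0.2 mM pyruvate.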
# DT40 TDP1 no CPT = qHTS for Inhibitors of human tyrosyl-DNA phosphodiesterase 1 (TDP1): qHTS in cells in absence of CPT; DT40 Tdp1-/- hTDP1 cells, no CPT, ATP luminescence, 48 h; Potency, µM (highest dose often 46.2 µM), hits mostly inhibitors; 420,000 compounds, 15% hits; further: nearly all actives have a fitted effect of over 55% in size
#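 Cells were dispensed at 400 per well, compounds added by pin tool, plates incubated ≥48 hr at 37 °C, then CellTiter-Glo added for 30 min at room temperature before luminescence reading. Line: DT40 Tdp1-/- complemented with hTDP1; camptothecin omitted.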
# IL1B secr inh = blocks inflammasome-driven IL-1 beta release. THP-1 LPS/ATP IL-1B secretion, AlphaLISA, 16 h; hits give low values. 360,000 compounds, 4.7% hits. AID 743279. activity change, % at 57.5 µM; in the data active means activity change below about -50%; inconclusive means mostly about -30% to -49%
#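 THP-1 cells pretreated 1 hr with compounds (up to 57.5 uM final), then stimulated with LPS (250 ng/mL final) plus ATP (1.25 mM final); secreted IL-1B measured by AlphaLISA after 16 hr, decreased signal indicating inhibition.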
# Gal4-VP16 FLuc = inhibits Gal4-VP16 luciferase reporter, ROR gamma counter-screen; Drosophila S2 Gal4-VP16 UAS-luciferase, luminescence, 20 h; Potency, µM (series often up to 53.6 µM), hits mostly inhibitors; 310,000 compounds, 3.5% hits; AID 2546;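 further: Gal4-VP16 expression switched on by copper sulfate through the metallothionein promoter; nearly all actives have a fitted effect of over 50% in size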
# RORgamma inh = ROR gamma (mouse) transcription inhibition; Potency, µM (highest dose often 53.6 µM), hits mostly inhibitors; P51450; AID 2551; 310,000 compounds, 5.4% hits; Drosophila S2 Gal4-RORgamma UAS-luciferase reporter, 20 h; further: nearly all actives have a fitted effect of over 60% in size
# Target sequence (P51450 whole entry, looked up, the tested form may be a part): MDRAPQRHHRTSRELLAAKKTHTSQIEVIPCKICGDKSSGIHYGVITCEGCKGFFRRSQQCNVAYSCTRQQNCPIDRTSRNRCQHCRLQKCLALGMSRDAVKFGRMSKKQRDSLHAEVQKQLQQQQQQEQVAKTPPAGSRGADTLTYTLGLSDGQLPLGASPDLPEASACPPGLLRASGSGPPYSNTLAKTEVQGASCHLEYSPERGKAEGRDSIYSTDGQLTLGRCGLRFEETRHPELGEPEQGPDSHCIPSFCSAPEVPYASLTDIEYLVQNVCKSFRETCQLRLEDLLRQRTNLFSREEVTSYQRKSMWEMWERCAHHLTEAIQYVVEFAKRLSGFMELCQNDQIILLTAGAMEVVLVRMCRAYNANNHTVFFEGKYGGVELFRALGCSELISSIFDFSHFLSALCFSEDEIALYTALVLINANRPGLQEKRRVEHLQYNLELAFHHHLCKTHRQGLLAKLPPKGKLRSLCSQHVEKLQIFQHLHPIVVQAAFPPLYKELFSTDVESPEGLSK
#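 In this cell-based reporter format, copper sulfate (700 uM final) drives Gal4–ROR gamma fusion expression from a metallothionein promoter in Drosophila Schneider cells; compounds preincubated 1 hr, reporter read after 20 hr at ambient temperature.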
# DT40 TDP1 CPT = growth inhibition of DT40 Tdp1-/-;hTDP1 cells with camptothecin (screen for TDP1 inhibitors); AID 686979; chicken DT40 Tdp1-/-;hTDP1 cells + 20 nM CPT, ATP luminescence, 48 h; Potency, µM (doses to about 46.2 µM), usual class: inhibitors; 420,000 compounds, 12% hits; further: nearly all actives have a fitted effect of over 55% in size
#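 Chicken DT40 Tdp1-/- cells stably complemented with human TDP1 were seeded at 400 cells/well in medium containing 20 nM camptothecin, exposed to pin-transferred compounds, and grown at 37 °C for at least 48 hr. Viability was read as ATP luminescence.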
# A number is an active result; n = inactive; u = inconclusive; x = no result given. Most compounds without a hit are left out; they make up all but 18% or so of the library. Unless noted, the call rests on the fitted dose curve; in most records, active means well fitted curve in the direction sought with a large enough effect; inconclusive means small, poorly fitted or top-dose-only effect, or another doubt; inactive means no such curve, though single readings can be large; an effect the other way counts as inactive or inconclusive.
SMILES,LDHA block,DT40 TDP1 no CPT,IL1B secr inh,Gal4-VP16 FLuc,RORgamma inh,DT40 TDP1 CPT
C/C(CC(=O)Nc1cc(Cl)ccc1Cl)=N\NC(=O)COc1cccc(C)c1,n,u,n,n,n,n
CCOC(=O)C1CCCN(C(=O)Cn2ncc3c4ccccc4n(Cc4ccccc4)c3c2=O)C1 (stereo unspecified),n,18µM,x,x,x,u
CCOC(=O)CNC(=O)CSc1cn(CC(=O)N(CC)CC)c2ccccc12,n,x,x,x,x,x
Cc1cc(F)ccc1-n1c(SCC(=O)NC2CCCC2)nc2ccsc2c1=O,n,x,x,x,x,x
O=C(Nc1ccc(N2CCN(C(=O)c3ccc(Cl)cc3)CC2)cc1)c1ccc(Br)o1,n,u,-69.0,n,n,u
CC(=O)Nc1ccc(C(=O)Nc2nc(-c3ccccn3)cs2)cc1,n,14.6µM,n,n,7.94µM,16.4µM
COc1cc2c(C(=O)N3CCN(c4cccc(C)c4)C(C)C3)cn(CC(C)C)c(=O)c2cc1OC (stereo unspecified),n,u,x,x,x,14.6µM
Cc1c(NC(=O)c2cc([N+](=O)[O-])ccc2N2CCOCC2)cccc1-c1nc2ccccc2o1,n,26µM,x,x,x,u
Cn1c(=O)c2c(SCC(=O)Nc3ccc4c(c3)OCCO4)nc(CC(C)(C)C)nc2n(C)c1=O,n,u,n,n,n,26µM
CN(C)CCCN(C(=O)c1ccc(S(=O)(=O)N2CCc3ccccc32)cc1)c1nc2c(Cl)cccc2s1,n,u,-83,u,u,u
COc1cc(/C=C(\C#N)C(=O)c2ccc(C)cc2)ccc1OCc1c(Cl)cccc1Cl,n,x,x,x,x,x
CN(C)C(=O)COC(=O)c1csc(NCc2ccccc2)n1,n,x,x,x,x,x
O=C(Nc1ccc2c(c1)CCC2)c1ccc(Br)cc1,n,x,x,x,x,x
Cc1ccc(C(C)C)c(OCC(=O)NNC(=O)Nc2ccccc2)c1,n,u,-76,x,x,n
COc1cccc(N2CN(CCc3ccccc3)CNC2=S)c1,n,u,x,u,14.1µM,n
Cc1cc(C)cc(NC(=O)CN2C(=O)c3ccccc3Sc3ncccc32)c1,n,u,x,x,x,u
S=C(NCCN(C1CCCCC1)C1CCCC1)Nc1cccc(Cl)c1,n,16µM,x,u,18µM,u
Cc1csc(NC(=O)c2ccc(S(=O)(=O)N3CCCC3)cc2)n1,n,n,n,n,n,u
NCCCC[C@H]1CN=C(N)N1CCCCC1CCCCC1,n,u,-64,x,x,u
COc1cc2ncc(C(=O)c3ccc(C)cc3)c(N3CCCCC3)c2cc1OC,n,11.6µM,x,x,x,11.6µM
N#C/C(=C/c1ccc(I)o1)c1nc2ccccc2[nH]1,n,x,x,x,x,x
Cc1ccc(C(CNC(=O)c2cc(=O)c3cc(C)c(C)cc3o2)N2CCC(C)CC2)o1 (stereo unspecified),n,x,x,x,x,x
Cc1ccc2[nH]cc(C(=O)CN3CCN(c4ccccc4F)CC3)c2c1,n,n,n,n,n,u
O=C(/C=C/c1ccc(OC(F)F)cc1)Nc1cccc(S(=O)(=O)NC2=NCCCCC2)c1,n,u,-80.9,u,u,u
Cc1noc(NC(=O)CSc2nccn2-c2cccc(C)c2C)n1,n,x,x,x,x,x
SMILES,LDHA block,DT40 TDP1 no CPT,IL1B secr inh,Gal4-VP16 FLuc,RORgamma inh,DT40 TDP1 CPT
Cc1ccc(-n2nnc3c(N4CCN(C(=O)Cc5cccs5)CC4)ncnc32)cc1,n,x,x,x,x,x
O=C(CSc1nc2ccc(N3CCOCC3)cc2c(=O)n1CCc1ccccc1)NCC1CCCO1 (stereo unspecified),n,u,n,13µM,5.6µM,u
COCCn1c(-n2nc(C)cc2C)nc2c1c(=O)n(CCc1ccccc1)c(=O)n2C,n,x,x,x,x,x
COC(=O)C(C(=O)OC)C(c1ccc(Cl)cc1)C(C)C(=O)c1ccc(C)cc1 (stereo unspecified),n,x,x,x,x,x
Cc1ccccc1-c1nc(CS(=O)(=O)CC(=O)NCc2ccc(F)cc2)c(C)o1,n,u,n,n,n,u
Cc1cc2cc(CNC(=S)NC3CCCCC3)ccc2n1C,n,u,n,u,14µM,u
C=CCC[C@@H](Cc1ccc(F)cc1)C(=O)OC[C@@H]1CCCN1C(=O)[C@H](CC=C)CC(=O)N[C@H](CO)Cc1ccccc1,n,18.4µM,u,x,x,u
CC(=O)Nc1cccc(-c2nc3cc(C)cc(C)c3o2)c1,n,x,x,x,x,x
COc1ccccc1N1CCN(C(=O)c2ccc3[nH]c4c(c3c2)CCCC4)CC1,n,u,-76,n,n,u
O=C(OCc1nc2ccccc2o1)c1cccc(S(=O)(=O)NCc2ccccc2)c1,n,x,x,x,x,x
COc1ccc(NC(=O)c2nc[nH]c2C(=O)N[C@@H](CC(C)C)C(=O)OC(C)(C)C)cc1,n,u,n,15.8µM,5.62µM,u
S=c1[nH]nc(-c2cc3ccccc3o2)n1Cc1ccccc1,n,u,n,1.8µM,0.63µM,u
N#C/C(=C(/O)CN1C(=O)c2ccccc2C1=O)c1nc2ccccc2[nH]1,n,n,n,u,11.2µM,n
O=C(c1ccccc1)N1CCN2C(=O)c3ccccc3C12c1ccc(Cl)cc1 (stereo unspecified),n,18.4µM,u,n,n,20.6µM
CSc1c[n+]2c(n1C)CCC2,-34.2,n,n,n,n,n
COc1ccc(-c2cccc(-c3cc(=O)oc4cc5c(cc34)OCO5)c2)cc1,n,u,n,n,n,u
Brc1ccc(-c2csc(NC3CCCCC3)n2)cc1,n,x,x,x,x,x
O=C(NCCN1C(=O)S/C(=C\c2ccc(Cl)c(Cl)c2)C1=O)C1COc2ccccc2O1 (stereo unspecified),n,u,-56.3,n,n,u
COc1cc(/C=C2\CCC/C(=C\c3ccc(O)c(OC)c3)C2=O)ccc1O,n,8.2µM,-95,n,n,7.1µM
Cc1cc(C=O)c(C)n1CCc1ccc(Cl)cc1,n,x,x,x,x,x
COc1ccc(C(CCNCc2ccccc2)c2ccc(F)cc2)cc1 (stereo unspecified),n,u,n,n,n,u
CC(C)(C)c1ccc(Oc2ccc(NC(=O)c3cccs3)cn2)cc1,n,u,-80,u,u,u
Cc1ccc(S(=O)(=O)N=S(CC2CC2(Cl)Cl)CC2CC2(Cl)Cl)cc1 (stereo unspecified),n,25.9µM,n,n,n,23.1µM
COc1ccc(CNc2nc(-c3ccc(N(C)C)cc3)nc3ccccc23)c(OC)c1,x,4.11µM,x,5.01µM,5.01µM,4.11µM
O=C(/C=C/c1ccc[nH]1)c1ccccc1,n,u,u,u,n,26µM
SMILES,LDHA block,DT40 TDP1 no CPT,IL1B secr inh,Gal4-VP16 FLuc,RORgamma inh,DT40 TDP1 CPT
Cc1ccc(-n2ncc3c(NCCCN4CCOCC4)ncnc32)cc1C,n,23µM,x,x,x,u
CCn1c(CSc2nc(C)cc(C)n2)nnc1SCC(=O)Nc1nc(-c2ccccc2)cs1,n,u,n,n,n,21µM
CCOC(=O)c1ccc(NC(=O)CSc2nc3cc4ccccc4cc3[nH]2)cc1,n,18.4µM,x,x,x,23.1µM
COc1ccc(-n2cc(-c3ccccc3)c3c(NN4CCOCC4)ncnc32)cc1,n,16.4µM,-85.4,u,4.47µM,u
C=CCOc1ccccc1NC(=O)c1ccccc1,n,x,x,x,x,x
COc1ccc(C(C(=O)NCc2ccc(F)cc2)N(Cc2cccnc2)C(=O)c2snc(C(N)=O)c2N)cc1 (stereo unspecified),n,u,n,n,n,u
